Measured values published in PubChem BioAssay AID803 (The Scripps Research Institute Molecular Screening Center, 2007).
About 680 (0.49%) of roughly 140,000 compounds were called active. This is one part of a sample in which actives are shown more often than they occur. Cut-off read from the data, not from the text of the source: active = activation above about 5% (passing the limit was not always enough); inactive = the rest.

These compounds were tested against Galanin receptor type 2 (Homo sapiens) (UniProt O43603) (assay: GALR2 receptor agonists, primary screen, cell-based (AID 803;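 note: 0% = vehicle buffer wells and 100% = reference agonist at full effect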)). Conditions: GALR2-expressing cells, agonist activation read-out; at 5.6 µM; active compounds read high.
Chain of Galanin receptor type 2 (Homo sapiens) (O43603 whole entry, looked up): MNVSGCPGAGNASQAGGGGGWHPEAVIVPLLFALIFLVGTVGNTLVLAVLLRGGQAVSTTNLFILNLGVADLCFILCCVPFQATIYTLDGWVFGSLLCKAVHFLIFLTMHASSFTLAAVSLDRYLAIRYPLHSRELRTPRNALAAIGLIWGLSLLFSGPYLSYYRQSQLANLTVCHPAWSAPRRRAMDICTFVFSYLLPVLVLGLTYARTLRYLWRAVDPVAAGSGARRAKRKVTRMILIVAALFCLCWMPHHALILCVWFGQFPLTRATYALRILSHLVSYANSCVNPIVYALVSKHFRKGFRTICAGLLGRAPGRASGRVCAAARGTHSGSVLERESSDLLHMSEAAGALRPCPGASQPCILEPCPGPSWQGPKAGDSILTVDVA

activation, active:
Cc1ccc(CCC(=O)Nc2ncc(Cc3cc(Cl)ccc3Cl)s2)o1 8.73%
Cc1ccc(-c2cc(C(=O)NCc3cn(C)nc3C)c3cc(Br)ccc3n2)cc1 5.13%
CSc1nc(-c2ccccc2)nc(C(Cl)Cl)n1 8.01%
COc1ccc(C(C[N+](=O)[O-])n2nc(C)cc2C)cc1 (centres undefined) 5.52%
CC1(C)CC(=O)C=C(NCCN2CCNCC2)C1 33.1%
O=C(NC(=S)Nc1ccc(NC(=O)c2cccs2)cc1)c1ccc([N+](=O)[O-])cc1 13.8%
OC(COc1cccc2ccccc12)CN1CCN(c2ccccn2)CC1 (centres undefined) 14.5%
C=CCN(CC=C)S(=O)(=O)c1ccc(C(=O)Nc2nc3c(s2)CCc2ccccc2-3)cc1 9.18%
CC(C)Cn1c(N)c(C(=O)NCc2cccs2)c2nc3ccccc3nc21 29.6%
O=C(Nc1ccccc1)/C(=C/c1ccc([N+](=O)[O-])cc1)NC(=O)c1ccccc1 5.48%
CCOc1ccc2nc(Nc3nc4ccc(NC(C)=O)cc4s3)sc2c1 35.2%
CCCn1c(=O)c2c(C(F)(F)F)cc(-c3cccs3)nc2n(CCC)c1=O 6.87%

activation, inactive:
Cc1csc(NC(=S)Nc2cccc(Cl)c2)n1 -0.28%
Cc1ccc(C(C)NC(=O)Cn2nc(C)c([N+](=O)[O-])c2C)cc1 (centres undefined) -0.83%
N=c1n(CCc2ccccc2)c2ccccc2n1Cc1ccccc1F -1.04%
CCCCNS(=O)(=O)c1ccc2nc(SCC(=O)Nc3cc(C)cc(C)c3)[nH]c2c1 -1.87%
COc1cc2c(cc1/C=C1/NC(=O)N(c3ccccc3)C1=O)OCO2 1.22%
COCCCNC(=S)NC(=O)c1ccc([N+](=O)[O-])cc1 -2.33%
CCNc1nc(NC(C)C)nc(N2CC(=O)N(CC(=O)OCC)C2=N)n1 0.96%
COc1ccc(NC(=O)CN2C(=O)C(c3ccccc3)=NC23CCCCCC3)cc1OC -2.09%
COc1cccc(/C=N/Nc2ncc(C(F)(F)F)cc2Cl)c1O 0.04%
Cc1sc2nc(COC(=O)C(NC(=O)c3ccc(Cl)cc3Cl)C(C)C)[nH]c(=O)c2c1C (centres undefined) -1.47%
CC(Oc1ccccc1)C(=O)Nc1oc(-c2ccco2)c(-c2ccco2)c1C#N (centres undefined) -0.85%
O=C(Nc1ccc(S(=O)(=O)N2CCc3ccccc3C2)cc1)c1ccccc1 -2.86%
O=C(NCC1CCCO1)/C(=C/c1ccc(Cl)cc1)NC(=O)c1ccccc1 (centres undefined) -1.2%
O=C(O)CCC(=O)N(Cc1cccs1)Cc1cccs1 0.14%
CCOc1ccc(C(=O)Nc2cc(OC)ccc2OC)cc1 -2.67%
OC(COc1cccc(OCC(O)CN2CCCC2)c1)CN1CCCC1 (centres undefined) -0.12%
Cc1cc(C)nc(NC(=O)C(C)N2C(=O)c3ccccc3C2=O)n1 (centres undefined) -2.31%
Cc1cc(C(=O)N/N=C/c2ccc(O)c([N+](=O)[O-])c2)c(C)n1-c1ccc(F)cc1 1.21%
CC(=O)NNC1=Nc2ccccc2N(C)C(C)C1 (centres undefined) -1.09%
Cn1c(=N)n(CC(O)c2ccccc2)c2ccccc21 (centres undefined) -3.54%
COc1ccc(C(=O)n2nc(-c3ccc(C)cc3)nc2N)cc1OC -1.18%
Cc1cccc(OCC(O)Cn2c(=N)n(CCN3CCOCC3)c3ccccc32)c1 (centres undefined) -1.56%
C=CCn1c(P(C)(=O)O)nc2ccccc21 -0.16%
Cn1ncc2c(NNC(=O)Cc3cccc4ccccc34)ncnc21 0.28%
Cc1ccccc1C(CC(=O)c1cccs1)C(C#N)C#N (centres undefined) -0.23%
COc1ccccc1C1CC(=O)n2c(nc(-c3ccccc3)c2-c2ccccc2)S1 (centres undefined) -1.18%
O=C(Cn1nnc(-c2ccccc2)n1)N/N=C/c1ccc(-c2ccc(Cl)cc2)o1 -0.89%
CCC(C)C(=O)Nc1cc([N+](=O)[O-])ccc1Cl (centres undefined) -0.24%
CCOC(=O)Cc1csc(NC(NC(=O)OCC)(C(F)(F)F)C(F)(F)F)n1 -2.02%
CC(C)NC(=O)C(=O)NCCCOC(C)C -1.05%
O=C(Oc1ccccc1Cl)c1ccc(N2CCOCC2)c([N+](=O)[O-])c1 -1.48%
CCc1nnc(NC(=O)C2CC(=O)N(c3ccc4c(c3)OCCO4)C2)s1 (centres undefined) 0.1%
COc1ccc2nc(Nc3nc4ccc(NC(C)=O)cc4s3)sc2c1 2.62%
COc1ccc(S(=O)(=O)NC(C)C(=O)Nc2cccc([N+](=O)[O-])c2)cc1 (centres undefined) -0.92%
COc1ccc(C(=O)OCC(=O)NC(=O)CCSc2ccccc2)cc1 -1.93%
Cc1cc(C)nc(-n2ncc3c2CC(c2ccc(C(C)C)cc2)CC3=O)n1 (centres undefined) 0.11%
COc1cccc(N2CCN(C(=O)Nc3ccc4c(c3)NC(=O)CO4)CC2)c1 -2.77%
Cc1cccn2c(=O)c3cc(C#N)c(=O)n(CCCN4CCOCC4)c3nc12 2.81%
O=S(=O)(Nc1ccccn1)c1ccc(Oc2ccccc2)cc1 -1.45%
C=CCN(CC=C)S(=O)(=O)c1ccc(C(=O)Nc2sc3c(c2C(N)=O)CCCCC3)cc1 -0.72%
COc1cc(NC(=O)c2cc([N+](=O)[O-])ccc2Br)ccc1NC(=O)c1ccco1 -2.01%
Cn1nccc1CNC(=O)c1ccnn1C -2.14%
COc1ccc(NC(=S)SC)cc1OC -0.23%
O=C(N/N=C/c1ccc(O)cc1)/C(=C/c1ccc([N+](=O)[O-])cc1)NC(=O)c1ccccc1 -1.29%
Cc1cccc(C(=O)NC(=S)N2CCN(c3ccc([N+](=O)[O-])cc3)CC2)c1 0.09%
COc1ccc(-c2cc3ccc(OCc4nn[nH]n4)cc3oc2=O)cc1 0.01%
Cc1ccc(S(=O)(=O)N2CCN(CC(=O)N/N=C/c3cc([N+](=O)[O-])ccc3Cl)CC2)cc1 -0.78%
COc1ccccc1C1SCCN1C(=O)c1ccc([N+](=O)[O-])cc1 (centres undefined) 0.57%
Cc1ccccc1N(C(=O)Cc1cccs1)C(C(=O)NC1CCCCC1)c1cn(C)nc1C (centres undefined) -0.31%
CC(=O)Nc1ccc(/C(C)=N/NC(=O)CN(c2ccccc2Br)S(C)(=O)=O)cc1 -0.42%
CCOc1ccc2nc(NC(=O)c3cc([N+](=O)[O-])ccc3N3CCOCC3)sc2c1 -0.53%
O=C(CSc1ccccc1)Nc1cc(Cl)ccc1Oc1ccccc1 -0.74%
CCCCOc1ccc(C(=O)NN2CCN(C)CC2)cc1 0.08%
O=C(COC(=O)Cn1cnc2ccccc2c1=O)NCC12CC3CC(CC(C3)C1)C2 -1.72%
C/C(=N\N=C(N)N)c1ccc(Cl)cc1 -2.59%
Cc1ccc(C(=O)Nc2ccc(C)c(S(=O)(=O)N(C)C)c2)s1 0.14%
COc1cc(/C=N\NC(=O)c2nonc2N)c(OC)cc1Br -0.75%
